Experiment [1] can be described thus: qHTS assay to identify small molecule agonists of the estrogen receptor alpha (ER-alpha) signaling pathway in the presence of an antagonist - cell viability counter screen (AID 1259386).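 Also: series mostly up to about 92 µM; cells exposed to compounds for 22 h at 37 °C before the viability read; nearly all actives have a fitted effect of over 30% in size.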 The gist of the method: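 Steps: 5-day stripped-FBS culture; seed and incubate 24hr; add ICI-182,780 (10.0nM final); pin 15-point compound titration; incubate 22hr at 37C; add CellTiter-Fluor at 21hr; read fluorescence.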

For experiment [2], the target named is Progesterone receptor (Homo sapiens) (UniProt P06401). As to the kind of experiment: qHTS assay to identify small molecule agonists of the progesterone receptor (PR) signaling pathway (AID 1346784; calls by dose curve; also: nearly all actives have a fitted effect of over 30% in size; also: potency is read from the fitted curve at half-maximal effect). The gist of the method: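 Compounds were tested for PR agonism in HEK 293T cells bearing a beta-lactamase gene under UAS control. Treatment lasted 16 hr at 37C; signal came from fluorescence of a FRET substrate.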
For orientation: In qHTS, concentration-response curves come from the screen itself.

Experiment [3] has the same target. As to the kind of experiment: qHTS assay to identify small molecule antagonists of the progesterone receptor (PR) signaling pathway (AID 1346795; active = well fitted inhibition curve with a large enough effect in the signal ratio in the repeat runs, not every such curve was filed as active; the % refers to the signal ratio). The gist of the method: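 In HEK293T cells bearing the PR-UAS-bla reporter, compound effects on promegestone-driven (1 nM) beta-lactamase expression are assessed after 16 hr using a fluorescent FRET substrate incubated 2 hr at room temperature.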

A short description of experiment [4]: qHTS assay to identify small molecule antagonists of the progesterone receptor (PR) signaling pathway - cell viability counter screen (AID 1346798). Also: series mostly up to about 92 µM; nearly all actives have a fitted effect of over 50% in size. The gist of the method:
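Following a 4 hr attachment, PR-UAS-bla HEK293T cells in charcoal-stripped FBS medium were exposed to compounds with R5020 for 16 hr; CellTiter-Glo was added and luminescence read after 30 min at room temperature.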

Experiment [5] can be described thus: qHTS assay to identify small molecule antagonists of the TGF-beta/Smad signaling pathway - cell viability counter screen (AID 1346824). Also: nearly all actives have a fitted effect of over 50% in size. The gist of the method: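 Cytotoxicity counter-screen run in the same wells as the beta-lactamase Smad reporter read: CellTiter-Glo luminescence after 30 min at room temperature. HEK 293T SBE-bla cells had 5 hr compound exposure at 37 C with TGF-beta1 (0.25 ng/mL stock).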

Experiment [6] can be described thus: qHTS assay to identify small molecule agonists of the TGF-beta/Smad signaling pathway - cell viability counter screen (AID 1346829). Also: top concentration of the series differs between compounds; nearly all actives have a fitted effect of over 45% in size. A digest of the protocol: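 Luminescence from CellTiter-Glo, read after a 30 min room-temperature incubation, gives cell viability of SBE-bla HEK 293T cells treated 5 hr with compounds at 37 C.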
Experiment [7] is described as follows: qHTS assay to identify small molecule agonists of the TGF-beta/Smad signaling pathway (AID 1346859; active = well fitted activation curve with a large enough effect in the signal ratio in the repeat runs, not every such curve was filed as active; the % refers to the signal ratio; also: series mostly up to about 77 µM). The gist of the method:
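Each well held 4,000 SBE-bla HEK 293T cells incubated overnight before compound addition; 5 hr later the cleavable FRET substrate went on for 2 hr at room temperature, and fluorescence was read at two emissions.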

Experiment [8] can be described thus: Human pregnane X receptor (PXR) small molecule agonists, qHTS cell viability counter screen (AID 1346977). Also: nearly all actives have a fitted effect of over 50% in size. Also: potency is read from the fitted curve at half-maximal effect. A digest of the protocol:
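Tox21 qHTS format; PXR-Luc HepG2, 2,000/well, charcoal-stripped FBS 5%. Cpd exposure 24hr. Read: CellTiter-Fluor fluorescence, multiplexed with luciferase.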

Experiment [9] is described as follows: Caspase-3/7 induction in HepG2 cells by small molecules, qHTS assay (AID 1346978). Also: nearly all actives have a fitted effect of over 15% in size. A digest of the protocol: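 Caspase-3/7 induction was measured by Caspase-Glo 3/7 luminescence (30 min, room temperature) after a 17 hr compound exposure of wild-type HepG2 cells seeded at 2,000 per well and pre-incubated 5 hr.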
Experiment [10] can be described thus: Caspase-3/7 induction in CHO-K1 cells by small molecules, qHTS cell viability counter screen (AID 1346979). Also: nearly all actives have a fitted effect of over 35% in size. Also: potency is read from the fitted curve at half-maximal effect. A digest of the protocol: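 CellTiter-Fluor viability check, qHTS format: wild-type CHO-K1, 16hr compound treatment, 1hr reagent incubation, fluorescence read.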
Experiment [11] in a line: Caspase-3/7 induction in CHO-K1 cells by small molecules, qHTS assay (AID 1346980). Also: nearly all actives have a fitted effect of over 15% in size. A digest of the protocol: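 Luminescent Caspase-Glo 3/7 read (30min, room temperature) quantified apoptosis induction. Cells were wild-type CHO-K1, treated with compound for 17hr at 37 C and 5% CO2.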
In experiment [12] the target is Nuclear receptor subfamily 1 group I member 2 (Homo sapiens) (UniProt O75469). Briefly: Human pregnane X receptor (PXR) small molecule agonists, qHTS assay (AID 1346982). Also: nearly all actives have a fitted effect of over 35% in size. Also: potency is read from the fitted curve at half-maximal effect. The gist of the method:
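After plating in 5% charcoal-stripped FBS and a 5 hr rest, PXR-Luc HepG2 cells received compounds in DMSO. Following 24 hr at 37 C, ONE-Glo was added and light output read.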

Experiment [13] has as its target Cytochrome P450 2D6 (Homo sapiens) (UniProt P10635). As to the kind of experiment: Cytochrome P450 Family 2 Subfamily D Member 6 (CYP2D6) small molecule antagonists: luciferase reporter qHTS assay (AID 1671196). Also: nearly all actives have a fitted effect of over 50% in size. Also: potency is read from the fitted curve at half-maximal effect. As to activity change, negative = inhibition: series mostly up to about 120 µM. The gist of the method:
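Quantitative HTS of Tox21 chemicals against CYP2D6 using a luminescent proluciferin substrate. After NADPH addition, 1 h room-temperature reaction; luminescence recorded 20 min post detection reagent.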
A general note: Reporter assays use an easily measured gene product as a stand-in for the process of interest.

Experiment [14] can be described thus: qHTS assay to identify small molecule agonists of the progesterone receptor (PR) signaling pathway - cell viability counter screen (AID 1346799; calls by dose curve; also: nearly all actives have a fitted effect of over 45% in size). The gist of the method: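 Here, 3,000 PR-UAS-bla HEK293T cells per well were treated with compounds for 16 hr after a 6 hr preincubation at 37C and 5% CO2; cell viability is the CellTiter-Glo luminescence signal.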

The nature of experiment [15]: Caspase-3/7 induction in HepG2 cells by small molecules, qHTS cell viability counter screen (AID 1346981). Also: series mostly up to about 92 µM; nearly all actives have a fitted effect of over 30% in size. A digest of the protocol: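 The parent HepG2 line is plated at 2,000 cells per well and rested 5 hr before compound pinning from DMSO stocks. Following a 16-hr treatment at 37 C, a fluorogenic live-cell substrate (CellTiter-Fluor) reports viability after 1 hr.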

For experiment [16], the target named is Thyrotropin-releasing hormone receptor (Homo sapiens) (UniProt P34981). Briefly: qHTS assay to identify small molecule antagonists of the thyrotropin-releasing hormone receptor (TRHR) signaling pathway (AID 1346877; active = well fitted inhibition curve with a large enough effect in the repeat runs, not every such curve was filed as active; also: series mostly up to about 51 µM). A digest of the protocol: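 Human TRHR in HEK293 cells; inhibition of the intracellular calcium rise triggered by 1 nM TRH was followed by fluorescence over 3 min. Compounds were run at 15 concentrations, three replicates each.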

Experiment [17] shares this target. Briefly: qHTS assay to identify small molecule agonists of the thyrotropin-releasing hormone receptor (TRHR) signaling pathway (AID 1346891; calls by dose curve; also: series mostly up to about 58 µM). The gist of the method: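 Screening of agonists relied on calcium signalling in HEK293 cells expressing human TRHR: dye loading 2 h at 37 °C preceded compound addition and a 3-min fluorescence time course.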
Experiment [18] deals with Nuclear receptor subfamily 1 group I member 2 (Homo sapiens) (UniProt O75469). As to the kind of experiment: CYP3A4 induction through human pregnane X receptor (PXR) by small molecules, qHTS assay (AID 1346984). Also: nearly all actives have a fitted effect of over 40% in size. The gist of the method: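 Human PXR activation is tracked via CYP3A4 promoter-luciferase in DPX-2 (HepG2) cells. Compounds treat cells for 24hr at 37C, and luminescence is read after One-Glo.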

For experiment [19] the target is unchanged. Briefly: Human pregnane X receptor (PXR) activation by small molecules, qHTS assay (AID 1346985). Also: nearly all actives have a fitted effect of over 40% in size. A digest of the protocol: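 DPX-2 cells (HepG2 co-transfected with a PXR response element and a CYP3A4-promoter luciferase construct) were seeded at 2,000 per well, rested 5 hr at 37C, then exposed to DMSO-dissolved compounds for 24 hr. Activation was read as luciferase luminescence.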

The target in experiment [20] is Nuclear receptor subfamily 1 group I member 2 (Rattus norvegicus) (UniProt Q9R1A7). As to the kind of experiment: Rat pregnane X receptor (rPXR) activation by small molecules, qHTS assay (AID 1346983). Also: nearly all actives have a fitted effect of over 20% in size. The note with it: rPXR luciferase reporter cells, One-Glo luminescence, 24 h; stronger effect = higher value. The gist of the method: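 Luminescent readout (One-Glo luciferase, 30 min room temperature) followed 24 hr compound treatment at 37 C of rPXR cells plated 2,000 per well and preincubated 5hr; qHTS format with compounds delivered in DMSO.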

Values without a mark were called inactive. Records with an inconclusive call do not appear. The source made the active and inactive calls. Unless noted, calls follow the shape of the dose curve; as a rule, active = well fitted curve in the direction sought with a large enough effect in the repeat runs; inconclusive = weak or mixed curves; inactive = no such curve, though single readings can be large; an effect the other way counts as inactive or inconclusive.
% is scaled to controls: 0 for no effect and ±100 for the full control effect.

Sequence of Nuclear receptor subfamily 1 group I member 2 (Homo sapiens) (O75469 whole entry, looked up): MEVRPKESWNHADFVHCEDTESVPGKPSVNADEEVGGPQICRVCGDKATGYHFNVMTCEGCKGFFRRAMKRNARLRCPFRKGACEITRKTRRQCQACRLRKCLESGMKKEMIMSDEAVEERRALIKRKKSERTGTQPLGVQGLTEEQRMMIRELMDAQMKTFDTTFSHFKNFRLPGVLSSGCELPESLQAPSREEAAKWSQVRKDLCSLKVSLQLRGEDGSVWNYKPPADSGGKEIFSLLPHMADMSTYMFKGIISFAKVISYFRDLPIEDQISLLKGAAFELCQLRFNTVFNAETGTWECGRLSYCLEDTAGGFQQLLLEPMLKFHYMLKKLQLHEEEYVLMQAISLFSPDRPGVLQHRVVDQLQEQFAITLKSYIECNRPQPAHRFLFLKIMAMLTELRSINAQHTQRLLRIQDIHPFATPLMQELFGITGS
Sequence of Cytochrome P450 2D6 (Homo sapiens) (P10635 whole entry, looked up): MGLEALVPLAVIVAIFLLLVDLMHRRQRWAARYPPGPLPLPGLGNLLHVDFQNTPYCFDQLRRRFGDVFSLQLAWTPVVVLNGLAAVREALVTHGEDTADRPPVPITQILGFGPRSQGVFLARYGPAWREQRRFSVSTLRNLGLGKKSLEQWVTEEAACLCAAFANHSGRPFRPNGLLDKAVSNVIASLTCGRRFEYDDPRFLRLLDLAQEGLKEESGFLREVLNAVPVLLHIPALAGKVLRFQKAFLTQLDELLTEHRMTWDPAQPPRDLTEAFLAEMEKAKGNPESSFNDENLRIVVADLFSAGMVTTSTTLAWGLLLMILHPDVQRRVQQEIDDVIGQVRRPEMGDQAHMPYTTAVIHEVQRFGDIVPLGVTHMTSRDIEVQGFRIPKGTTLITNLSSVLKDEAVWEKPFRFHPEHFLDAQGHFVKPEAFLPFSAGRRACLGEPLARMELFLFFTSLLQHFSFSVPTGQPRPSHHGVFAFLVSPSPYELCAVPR
Sequence of Progesterone receptor (Homo sapiens) (P06401 whole entry, looked up): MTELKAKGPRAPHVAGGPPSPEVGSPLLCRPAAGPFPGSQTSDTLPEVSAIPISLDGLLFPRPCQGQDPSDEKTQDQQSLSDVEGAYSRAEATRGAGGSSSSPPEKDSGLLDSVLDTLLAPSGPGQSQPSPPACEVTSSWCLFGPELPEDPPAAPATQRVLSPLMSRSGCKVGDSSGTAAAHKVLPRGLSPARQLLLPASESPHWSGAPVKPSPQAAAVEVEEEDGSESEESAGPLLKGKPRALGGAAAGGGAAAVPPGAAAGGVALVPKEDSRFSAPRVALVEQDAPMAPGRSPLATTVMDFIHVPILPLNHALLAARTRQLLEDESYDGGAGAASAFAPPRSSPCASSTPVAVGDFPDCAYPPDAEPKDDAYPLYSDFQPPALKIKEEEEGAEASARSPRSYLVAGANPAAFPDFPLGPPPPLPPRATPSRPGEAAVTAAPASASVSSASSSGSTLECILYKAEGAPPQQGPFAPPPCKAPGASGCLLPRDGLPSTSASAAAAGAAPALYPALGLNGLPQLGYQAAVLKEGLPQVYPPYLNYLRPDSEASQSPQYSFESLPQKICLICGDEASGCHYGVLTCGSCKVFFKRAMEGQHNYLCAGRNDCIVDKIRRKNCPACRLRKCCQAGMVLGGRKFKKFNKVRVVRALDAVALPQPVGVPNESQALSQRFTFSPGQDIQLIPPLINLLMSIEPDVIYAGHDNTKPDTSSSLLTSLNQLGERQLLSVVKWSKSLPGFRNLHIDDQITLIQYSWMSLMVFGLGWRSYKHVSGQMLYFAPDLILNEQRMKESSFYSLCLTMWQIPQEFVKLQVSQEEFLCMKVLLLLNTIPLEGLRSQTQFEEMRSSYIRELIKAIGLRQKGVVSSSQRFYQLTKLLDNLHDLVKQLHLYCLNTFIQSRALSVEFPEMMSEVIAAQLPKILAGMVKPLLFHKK
Sequence of Thyrotropin-releasing hormone receptor (Homo sapiens) (P34981 whole entry, looked up): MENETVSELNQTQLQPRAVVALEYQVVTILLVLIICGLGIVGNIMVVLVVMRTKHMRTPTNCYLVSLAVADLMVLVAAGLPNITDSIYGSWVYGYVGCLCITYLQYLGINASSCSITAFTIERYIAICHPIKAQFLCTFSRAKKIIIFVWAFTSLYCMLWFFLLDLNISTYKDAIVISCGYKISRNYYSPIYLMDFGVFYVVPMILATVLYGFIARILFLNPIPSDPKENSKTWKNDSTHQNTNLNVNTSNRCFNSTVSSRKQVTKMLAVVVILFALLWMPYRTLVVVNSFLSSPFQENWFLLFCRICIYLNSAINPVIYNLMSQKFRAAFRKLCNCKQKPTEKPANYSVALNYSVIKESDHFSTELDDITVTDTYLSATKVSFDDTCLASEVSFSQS
Sequence of Nuclear receptor subfamily 1 group I member 2 (Rattus norvegicus) (Q9R1A7 whole entry, looked up): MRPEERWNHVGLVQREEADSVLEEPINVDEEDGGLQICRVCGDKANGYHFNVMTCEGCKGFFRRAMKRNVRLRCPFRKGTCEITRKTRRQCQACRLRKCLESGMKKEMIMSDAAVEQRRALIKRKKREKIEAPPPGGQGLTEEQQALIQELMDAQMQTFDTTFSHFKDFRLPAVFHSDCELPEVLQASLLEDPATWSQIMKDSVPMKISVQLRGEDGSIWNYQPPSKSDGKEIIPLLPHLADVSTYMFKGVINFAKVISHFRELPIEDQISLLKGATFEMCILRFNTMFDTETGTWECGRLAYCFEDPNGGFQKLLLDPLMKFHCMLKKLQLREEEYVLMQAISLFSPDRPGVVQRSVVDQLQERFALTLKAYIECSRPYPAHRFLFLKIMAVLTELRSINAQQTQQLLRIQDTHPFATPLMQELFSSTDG

`O=C1OC2(c3ccc(O)cc3Oc3cc(O)ccc32)c2ccc(N=C=S)cc21`: the Potency entry in [1], in [3], in [4], in experiment [5], in [6] and in [7] was “inactive” throughout. Moreover, the Potency result in experiment [8], in [9], in [10], in [11], in [12] and in experiment [13] was “inactive” throughout. Also, the Potency in [2] is 0.879 µM (active).
As for `COC(C)=O`, the Potency result in [1], in experiment [2], in experiment [3], in [4], in experiment [14] and in experiment [6] was “inactive” throughout. Also, the Potency result in [7], in [8], in [9], in experiment [10], in experiment [11] and in experiment [15] was “inactive” throughout. Besides, the Potency entry in [12] and in experiment [13] was “inactive” in each case.
Take `COC(=O)C1=C(C)NC(C)=C(C(=O)OCCN2CCN(C(c3ccccc3)c3ccccc3)CC2)C1c1cccc([N+](=O)[O-])c1` (configuration not stated): the Potency entry in [1], in [2], in experiment [3], in experiment [4], in experiment [5] and in experiment [6] was “inactive” throughout. Besides, the Potency entry in experiment [7], in experiment [16], in experiment [11], in [12], in [18] and in [19] was “inactive” throughout. Further, the result in experiment [17] was inactive. The values for the Potency in experiment [10] and in experiment [13] were 21.1 µM (active) and 2.75 µM (active), respectively.
With `C=Cc1ccccc1C=C`, the Potency result in experiment [1], in experiment [2], in experiment [3], in [4], in [6] and in experiment [7] was “inactive” throughout. The Potency entry in [16], in experiment [8], in experiment [9], in experiment [10] and in experiment [15] was “inactive” each time. Besides, the call in experiment [17] was inactive. Further, the Potency in experiment [12] was 109 µM (active); in experiment [13], 79.4 µM (active).
Regarding `COc1cc2nc(N3CCN(C(=O)c4ccco4)CC3)nc(N)c2cc1OC`, the activity change, negative = cytotoxicity was -1.18% [at 19 µM] in experiment [1]; -16.5% [at 18.9 µM] in experiment [4]; 2.28% [at 19 µM] in [14]; 0.758% [at 15.8 µM] in experiment [6]; -12% [at 19 µM] in [15]. Besides, the figures for the activation in experiment [2], in [7] and in experiment [12] were 4.29% [at 19 µM], -4.52% [at 15.8 µM] and 6.3% [at 19 µM], respectively. Moreover, the activity change, negative = inhibition in experiment [3] was 5.13% [at 18.9 µM]; in experiment [13], -17.8% [at 23.6 µM]. The Potency in experiment [8] is 11.6 µM (active). Further, the caspase activation in [9] was 12.8% [at 19 µM].
Consider `CC(C)=CCNc1ncnc2c1ncn2[C@@H]1O[C@H](CO)[C@@H](O)[C@H]1O`, for which the Potency result in [1], in [2], in [3], in experiment [4], in [7] and in experiment [16] was “inactive” each time. Further, the Potency entry in experiment [11] and in experiment [13] was “inactive” each time. Besides, the call in experiment [17] was inactive. Besides, the Potency is 13.3 µM (active) in experiment [8], 11.9 µM (active) in [10] and 9.44 µM (active) in experiment [12].
As for `Nc1nc(N)nc(-c2cc(Cl)ccc2Cl)n1`, the Potency entry in [1], in experiment [2], in [3], in [4], in [6] and in [7] was “inactive” each time. Further, the Potency result in experiment [16], in [8], in experiment [9], in [10], in [11] and in [12] was “inactive” each time. Besides, the Potency entry in [18], in [19] and in experiment [13] was “inactive” in each case. In addition, the molecule was classed as inactive in experiment [17]. Also, in experiment [20], the max activation is -2.66%.
With `C/C=C/C=C/COC(=O)C(C)C`, the Potency result in [1], in [2], in experiment [3], in experiment [4], in experiment [5] and in experiment [6] was “inactive” throughout. Also, the Potency entry in [7], in experiment [16], in [9], in [11] and in experiment [13] was “inactive” in each case. Besides, the result in experiment [17] was inactive. Further, the Potency in experiment [8] was 68.6 µM (active); in experiment [10], 54.5 µM (active); in experiment [12], 43.3 µM (active).

The record behind these values is PubChem BioAssay (Tox21).
